Granule exo inh: LAMP-1 surface exposure blockers, TALL-104 cells – cell-based, flow cytometry, MLPCN library, primary screen. inhibition, % at 10 µM. TALL-104 LAMP-1 surface exposure; cells stimulated with thapsigargin and PMA. 360,000 compounds, 0.66% hits;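 active = inhibition above about 55%, limit read from the data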
ABCB6 inh 2: ABCB6 transporter inhibitors, primary screen, K562-ABCB6 cells, flow cytometry, MLPCN library; 360,000 compounds, 0.19% hits; K562-ABCB6 porphyrin accumulation, 1 h; active compounds read low; AID 602162, 2011; fluorescence ratio to DMSO, % at 10 µM; ATP-binding cassette sub-family B member 6 (Homo sapiens), Q9NP58;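 active = fluorescence ratio to DMSO below 75%, the collection mean minus 3 SD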;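 also: signal is porphyrin accumulated inside mitochondria; lower ratio means ABCB6 inhibition with less porphyrin fluorescence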
Target sequence (Q9NP58 whole entry, looked up): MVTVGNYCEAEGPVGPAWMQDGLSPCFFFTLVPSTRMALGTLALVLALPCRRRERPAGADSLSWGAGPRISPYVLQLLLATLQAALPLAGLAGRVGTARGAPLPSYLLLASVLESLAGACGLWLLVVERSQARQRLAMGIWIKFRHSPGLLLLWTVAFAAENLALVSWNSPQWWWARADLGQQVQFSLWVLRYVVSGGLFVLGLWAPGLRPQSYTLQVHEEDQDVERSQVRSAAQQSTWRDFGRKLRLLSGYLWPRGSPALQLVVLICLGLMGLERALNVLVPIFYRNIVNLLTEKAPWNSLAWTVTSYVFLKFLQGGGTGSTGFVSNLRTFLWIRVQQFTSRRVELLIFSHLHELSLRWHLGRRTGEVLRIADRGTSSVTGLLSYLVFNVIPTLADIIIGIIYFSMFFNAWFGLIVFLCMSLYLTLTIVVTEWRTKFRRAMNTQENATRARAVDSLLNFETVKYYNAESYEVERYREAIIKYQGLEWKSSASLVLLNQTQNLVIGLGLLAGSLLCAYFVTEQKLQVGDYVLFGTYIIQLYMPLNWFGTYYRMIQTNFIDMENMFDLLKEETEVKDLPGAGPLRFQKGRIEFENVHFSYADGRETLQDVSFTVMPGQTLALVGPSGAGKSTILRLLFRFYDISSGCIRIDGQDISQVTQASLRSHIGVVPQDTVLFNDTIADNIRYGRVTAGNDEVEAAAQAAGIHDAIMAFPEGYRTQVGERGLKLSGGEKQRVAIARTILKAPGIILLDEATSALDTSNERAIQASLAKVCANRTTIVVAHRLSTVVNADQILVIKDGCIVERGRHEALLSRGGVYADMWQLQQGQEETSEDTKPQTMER
PG9 Ab binder: binders of HIV-1 gp120 antibody PG9, primary screen, biochemical, TR-FRET; TR-FRET gp120-PG9 antibody binding; inhibition, % at 6.7 µM; HIV-1 gp120 / PG9 antibody interaction; 360,000 compounds, 0.43% hits; in the data active = inhibition above about 8.5%
rCAG binder: binders of r(CAG) RNA repeats, primary screen, biochemical, fluorescence; r(CAG) RNA repeat, TO-PRO-1 dye displacement fluorescence; inhibition, % at 3 µM; 370,000 compounds, 1.3% hits; AID 651821, 2012;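 active = inhibition above the plate cutoff, the mean of all test compounds on that plate plus 3 SD, cut at about 35% in these data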;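 also: higher means more dye released from RNA so lower well fluorescence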
PG9 bind confirm: binders of anti-gp120 antibody PG9, confirmation, biochemical, TR-FRET | shares compounds with PG9 Ab binder | 1,500 compounds, 90% hits | TR-FRET PG9 antibody binding | inhibition, % at 6.7 µM; in the data active = inhibition above about 9%
PGV04 Ab binding: binders of control antibody PGV04, counter-screen for PG9 antibody binder project, biochemical, TR-FRET, distinct HIV envelope site | shares compounds with PG9 Ab binder | TR-FRET PGV04 antibody-gp120 binding | inhibition, % at 6.7 µM | 1,500 compounds, 95% hits | AID 651604, 2012; in the data active = inhibition above about 9.5%
Each line names hits and unclear results; the compound was inactive in the other large screens (follow-up assays come after a bar, where shown). In the library only some 2.5% were active in any assay of this set; here they are far more common.

Cc1cccc(-c2noc(CCCC(=O)NC3CCCCC3)n2)c1	none
Cc1nc2ccc(NC(=O)c3ccc(F)cc3F)cc2c(=O)[nH]1	none (no result: Granule exo inh, ABCB6 inh 2, PG9 Ab binder)
COc1ccc(-c2cc(-c3ccc(Br)cc3)nc3ncnn23)cc1OC	PG9 Ab binder 13.0 | PG9 bind confirm 12.1 | PGV04 Ab binding 20.1
Cc1ccc(NC(=O)COC(=O)c2ccc(-n3cccn3)cc2)cc1C	PG9 Ab binder 13.0 | PG9 bind confirm 18.1 | PGV04 Ab binding 28.7
O=C(O)CCc1ccc(-c2ccc(Br)cc2)o1	PG9 Ab binder 29 | PG9 bind confirm 37 | PGV04 Ab binding 45
CCn1c(Cc2ccccc2)nnc1SCC(=O)Nc1nc2ccccc2s1	PG9 Ab binder 16.5 | PG9 bind confirm 28.5 | PGV04 Ab binding 40.0
CN1C(=O)/C(=C/c2ccccc2OCc2ccc(F)cc2)N(C)C1=S	none
O=C(Nc1ccc(OC(F)F)cc1)c1cc(S(=O)(=O)N2CCOCC2)ccc1F	none
O=C(Cn1cccc1C(=O)c1ccccc1)NCCc1ccc(Cl)cc1	PG9 Ab binder 9.4 | PG9 bind confirm inactive | PGV04 Ab binding 10.4
C/C(=N/NC(=O)CNC(=O)c1cccnc1)c1ccc(Cl)c(Cl)c1	none
O=C(NCCCN1CCCC1)c1ccc2c(c1)N(Cc1ccc(F)cc1)C(=O)c1ccccc1S2=O (configuration not stated)	none
NC(=O)c1cc([N+](=O)[O-])ccc1NCc1ccccn1	none
COC(=O)c1cc2oc(C)cc2n1CC(=O)Nc1cc(C)cc(C)c1	PG9 Ab binder 9.2 | PG9 bind confirm 16 | PGV04 Ab binding 26
O=C(CNC(=O)c1sc2ccccc2c1Cl)NCc1ccc(F)cc1	PG9 Ab binder 12.3 | PG9 bind confirm inactive | PGV04 Ab binding 20.7
C[C@H](NC(=O)c1ccc(Cl)c(S(=O)(=O)N2CCOCC2)c1)c1nc2ccccc2[nH]1	none
CCCCCNC(=O)C(c1cc2ccccc2o1)n1c(=O)c(-c2ccco2)nc2ccccc21 (configuration not stated)	none (no result: ABCB6 inh 2)
Cc1ccc(C(C(=O)NC2CCCCC2)N(CCCN2CCOCC2)C(=O)c2snc(C(N)=O)c2N)cc1 (configuration not stated)	none
COC(=O)c1cc(NC(=O)c2ccc(-c3ccccc3)cc2)ccc1Cl	PG9 Ab binder 10.3 | PG9 bind confirm 13.1 | PGV04 Ab binding 22.4
COc1ccc(C2C(C(=O)c3ccc(C)o3)=C(O)C(=O)N2Cc2cccnc2)cc1 (configuration not stated)	PG9 Ab binder 13 | PG9 bind confirm 23 | PGV04 Ab binding 29
CC(C)CCNC(=O)c1cc2c(=O)[nH]c3ccccc3c2s1	PG9 Ab binder 10.0 | PG9 bind confirm 16.9 | PGV04 Ab binding 20.9
Cn1c(/C=C/c2ccc(Cl)cc2)nc2ccccc2c1=O	PG9 Ab binder 32.2 | PG9 bind confirm inactive | PGV04 Ab binding inactive
COc1ccc(/C=N/NC(=O)c2cccnc2)c(C(=O)O)c1OC	none
CCOc1ccc(Br)cc1S(=O)(=O)Nc1cccc(S(=O)(=O)N(C)C)c1	none
CC1(C)Oc2ccc3ccc(=O)oc3c2C(N2CCCCC2)C1O (configuration not stated)	PG9 Ab binder 11 | PG9 bind confirm inactive | PGV04 Ab binding 9.2
Cc1cc(SC(C)C(=O)O)nc2ccccc12 (configuration not stated)	none
O=C(O)C1C2C=CC(O2)C1C(=O)Nc1ccc(S(=O)(=O)N2CCc3ccccc32)cc1 (configuration not stated)	none
CCC(=O)c1cn(CC(=O)O)c2ccccc12	none
Cc1ccc(C(=O)Nc2ccc3ccccc3c2)cc1	none
CCCCCNC(=O)C(c1ccncc1)n1c(=O)c(-c2ccco2)nc2ccccc21 (configuration not stated)	PG9 Ab binder 9.1 (no result: ABCB6 inh 2) | PG9 bind confirm inactive | PGV04 Ab binding inactive
CCN(CC)c1nc2c(c(=O)n(C)c(=O)n2C)n1CCCc1ccccc1	none
Fc1ccc2nc(Nc3nc4c(F)cccc4s3)sc2c1	PG9 Ab binder 11 | PG9 bind confirm 14 | PGV04 Ab binding 21
O=C(Nc1ccc2ccccc2c1)c1ccc(Cl)cc1	PG9 Ab binder 10.1 | PG9 bind confirm 12.8 | PGV04 Ab binding 17.6
CC(NC(=O)c1cccs1)c1n[nH]c(=S)n1C (configuration not stated)	none
COc1ccc(C(=O)COC(=O)c2cc(=O)[nH]c3ccccc23)c(OC)c1	PG9 Ab binder 46.1 | PG9 bind confirm 50.2 | PGV04 Ab binding 77.8
Cc1cccc(NC(=O)CSc2cccc[n+]2[O-])c1C	PG9 Ab binder 16 | PG9 bind confirm 9.3 | PGV04 Ab binding 11
CCOC(=O)C1=C(C(=O)OCC)C2N(Cc3ccc(C(F)(F)F)cc3)c3ccccc3[C@@]23C[C@@H](C(=O)OC)N(S(=O)(=O)c2cccs2)C3=N1 (some centres not stated)	none (no result: Granule exo inh, ABCB6 inh 2)
CCC(=O)c1cn(CC(=O)Nc2ccccc2Cl)c2ccccc12	PG9 Ab binder 11 | PG9 bind confirm 14 | PGV04 Ab binding 15
CCCCNC(=O)C1(C)CCN1C(=O)c1oc2ccccc2c1C (configuration not stated)	none
COC(=O)C1CCN(C(=O)C2CCN(C(=O)[C@@H](NS(=O)(=O)c3ccc(C)cc3)C(C)C)CC2)CC1	none
O=C(N/N=C/c1ccc(N2CCOCC2)cc1)c1ccc(NS(=O)(=O)c2cccs2)cc1	none
O=C(Cn1cccc1C(=O)c1ccccc1)NCCc1ccccc1	none
Cc1sc2nc(SCC(=O)NCc3ccco3)n(CCc3ccccc3)c(=O)c2c1C	PG9 Ab binder 28.2 | PG9 bind confirm 30.1 | PGV04 Ab binding 34.0
O=c1[nH]c2ccccc2cc1CN(c1ccccc1)S(=O)(=O)c1ccccc1	PG9 Ab binder 18.2 | PG9 bind confirm 25.0 | PGV04 Ab binding 26.7
CC1=NOC(=O)/C1=C\c1ccc(-c2ccccc2Br)o1	Granule exo inh 92.4, PG9 Ab binder 14.4 | PG9 bind confirm 29.9 | PGV04 Ab binding 53.9
Cc1ccc(C(=O)C2=C(O)C(=O)N(Cc3cccnc3)C2c2ccc(Br)cc2)o1 (configuration not stated)	PG9 Ab binder 18 | PG9 bind confirm 29 | PGV04 Ab binding 38
O=C(CCCn1c(=O)c2cccn2c2cccnc21)NCc1cccc(Br)c1	PG9 Ab binder 23 | PG9 bind confirm 31 | PGV04 Ab binding 41
COC(=O)[C@]12C[C@H](CC(=O)NCc3ccc(C)o3)C(=O)N(Cc3ccco3)C1=C[C@H](C(C)(C)C)O[C@@H]2C	none (no result: Granule exo inh, ABCB6 inh 2, PG9 Ab binder)

Compound activity (PubChem)
